Test results taken from PubChem BioAssay AID1159580 (chemical genetic matrix, 2015).
“And” between values parts separate entries of the source, which are not always exact repeats. Identical values can stand only once. Among all 5,500 compounds or so, about 2,000 (36%) were called active. About 18% were inconclusive and are not listed. Rule as the data show it: active = normalized growth mostly below about 0.91 (no sharp cut-off); inconclusive = no clear call, values can overlap the other calls; inactive = mostly above about 0.92. This is one part of the list.

Test: chemical genetic growth profiling, strain panel (AID 1159580);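 also: tested at 20 µM; growth read once vehicle control cultures reached saturation at 30 °C; 1 = growth at the plate median or of vehicle wells; lower values mean less growth of the strain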
Conditions: S. cerevisiae deletion strains, growth OD

Measured: normalized growth

CN[C@@H]1[C@H](OC2[C@H](O[C@H]3[C@H](O)[C@@H](O)[C@H](N=C(N)N)[C@@H](O)[C@@H]3N=C(N)N)O[C@@H](C)[C@]2(O)C=O)O[C@@H](CO)[C@H](O)[C@H]1O (stereo not given in full)
inactive: locus YAL013W, strain DEP1, active compounds read low 1 | locus YAL021C, strain ccr4, active compounds read low 1 | locus YAL026C, strain drs2, active compounds read low 0.993 | locus YAL030W, strain snc1, active compounds read low 1.01 | locus YBL061C, strain skt5, active compounds read low 1.01 | locus YBR009C, strain hhf1, active compounds read low 0.988 | locus YBR021W, strain FUR4, active compounds read low 1.02 | locus YBR023C, strain chs3, active compounds read low 1 | locus YBR171W, strain sec66, active compounds read low 1.01 | locus YBR229C, strain ROT2, active compounds read low 1.02 | locus YBR231C, strain swc5, active compounds read low 1.03 | locus YBR279W, strain paf1, active compounds read low 0.999 | locus YCL011C, strain gbp2, active compounds read low 0.992 | locus YCL016C, strain dcc1, active compounds read low 0.98 | locus YCL029C, strain bik1, active compounds read low 1.01 | locus YCL069W, strain vba3, active compounds read low 1.01 | locus YCR088W, strain abp1, active compounds read low 0.998 | locus YDL005C, strain med2, active compounds read low 1.01 | locus YDL035C, strain GPR1, active compounds read low 1.01 | locus YDL040C, strain nat1, active compounds read low 0.999 | locus YDL074C, strain BRE1, active compounds read low 1.01 | locus YDL101C, strain DUN1, active compounds read low 1.01 | locus YDL134C, strain PPH21, active compounds read low 1.01 | locus YDL185W, strain tfp1, active compounds read low 0.996 | locus YDL192W, strain arf1, active compounds read low 1.01 | locus YDR001C, strain nth1, active compounds read low 0.987 | locus YDR069C, strain doa4, active compounds read low 1.04 | locus YDR101C, strain arx1, active compounds read low 1.01 | locus YDR137W, strain rgp1, active compounds read low 1.03 | locus YDR159W, strain sac3, active compounds read low 0.978 | locus YDR162C, strain NBP2, active compounds read low 1 | locus YDR195W, strain ref2 1.04 | locus YDR297W, strain sur2, active compounds read low 1.02 | locus YDR318W, strain mcm21, active compounds read low 1.01 | locus YDR334W, strain swr1, active compounds read low 1.01 | locus YDR335W, strain msn5, active compounds read low 1.01 | locus YDR388W, active compounds read low 1.02 | locus YDR392W, strain spt3, active compounds read low 0.959 | locus YDR502C, strain sam2, active compounds read low 1.02 | locus YEL003W, strain gim4, active compounds read low 1.01 | locus YEL037C, strain rad23, active compounds read low 1 | locus YEL061C, strain CIN8 (second series), active compounds read low 1.01 | locus YEL061C, strain CIN8, active compounds read low 1.01 | locus YER015W, strain faa2, active compounds read low 1 | locus YER016W, strain bim1, active compounds read low 0.987 | locus YER110C, active compounds read low 1.03 | locus YER111C, strain swi4, active compounds read low 1 | locus YER155C, strain BEM2 (second series), active compounds read low 1.04 | locus YER155C, strain BEM2, active compounds read low 0.995 | locus YER167W, strain BCK2, active compounds read low 1.01 | locus YFR010W, strain ubp6, active compounds read low 1.03 | locus YGL078C, strain dbp3, active compounds read low 1 | locus YGL086W, strain mad1, active compounds read low 1.01 | locus YGL167C, strain pmr1, active compounds read low 1.02 | locus YGL173C, strain kem1, active compounds read low 1.03 | locus YGL227W, strain vid30, active compounds read low 0.998 | locus YGL240W, strain doc1, active compounds read low 1.05 | locus YGL248W, strain PDE1, active compounds read low 1.01 | locus YGL253W, strain hxk2, active compounds read low 0.977 | locus YGR135W, strain pre9, active compounds read low 1.01 | locus YGR229C, strain SMI1, active compounds read low 1 | locus YGR252W, strain gcn5, active compounds read low 1.01 | locus YHR013C, strain ard1, active compounds read low 1.01 | locus YHR027C, strain rpn1, active compounds read low 1 | locus YHR030C, strain SLT2, active compounds read low 1.01 and 0.961 | locus YHR079C, strain IRE1 (second series), active compounds read low 1.02 | locus YHR079C, strain IRE1, active compounds read low 0.991 | locus YHR094C, strain hxt1, active compounds read low 1.02 | locus YHR129C, strain ARP1, active compounds read low 1.01 | locus YHR142W, strain chs7, active compounds read low 1 | locus YHR200W, strain rpn10, active compounds read low 1.02 | locus YIL066C, strain RNR3, active compounds read low 1.02 | locus YIL073C, strain SPO22, active compounds read low 1.05 | locus YIL125W, strain kgd1, active compounds read low 1.01 | locus YIR030C, strain dcg1, active compounds read low 1.01 | locus YJL092W, strain hpr5, active compounds read low 1.01 | locus YJL095W, strain BCK1 (second series), active compounds read low 1.01 | locus YJL095W, strain BCK1, active compounds read low 1.01 and 0.996 | locus YJL115W, strain asf1, active compounds read low 1.01 | locus YJL129C, strain trk1, active compounds read low 1.02 | locus YJL134W, strain LCB3, active compounds read low 1 | locus YJL154C, strain vps35, active compounds read low 1 | locus YJL164C, strain tpk1, active compounds read low 0.983 | locus YJL166W, strain qcr8, active compounds read low 1.02 | locus YJL168C, strain set2, active compounds read low 1.01 | locus YJL187C, strain SWE1 (second series), active compounds read low 1.02 | locus YJL187C, strain SWE1, active compounds read low 1.01 | locus YJR043C, strain POL32, active compounds read low 1.01 | locus YJR066W, strain TOR1, active compounds read low 0.978 | locus YJR075W, strain HOC1, active compounds read low 1.01
